About 83,000 compounds went through this panel and 20% of them were active in at least one assay; those are over-represented in the sample as a whole.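 Note: values are percent growth. 100 is the growth of untreated cells, values between 100 and 0 indicate rising inhibition; between -100 and 0 indicates cell death.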 A number with no mark means an inactive call. Active and inactive are the calls of the source. How the source made its calls: active means growth percent below 10; inactive means the rest.

The test has as its system HL-60(TB) leukemia. As to the kind of experiment: NCI-60 one-dose screen, 48 h (100 = growth as untreated, 0 = no growth, -100 = all killed). The note with it: 10 µM unless noted.
Consider `CC(=O)O[C@H]1CC[C@@]2(C)C(=CC[C@@H]3[C@@H]2CC[C@]2(C)C(=O)N(O)C(=O)C[C@@H]32)C1`, for which the growth was 105%.
With `CCCCCCCCCCCCCCCCCCOc1ccccc1CC(=O)OCC[N+]1(C)CCOCC1`, the growth is 56.1%.
With `COc1cccc(-c2nc3sccn3c2-c2ccnc(NCCNS(=O)(=O)c3ccccc3)n2)c1`, the growth is 69.9%.
`COc1ccc2c(c1)c(/C(O)=C1\COC(=O)C1=O)cn2Cc1ccc(F)cc1`: the growth was 85.6%.
Take `C=C(C)[C@H]1CC/C(C)=C/CC[C@]2(C)O[C@H]2CC/C(COC(C)=O)=C\C1=O`: the growth is 117%.
Regarding `CCCCCCCCn1ccc2cc(NC(=O)Cn3cc(CN4CCOCC4)nn3)ccc21`, the growth was 97.4%.
For the molecule `Cc1cn(-c2cccc(NC(=O)c3ccc(C)c(Nc4nccc(-c5cccnc5)n4)c3)c2)cn1`, the growth is 10.4%.
Take `O=C(CSc1nnnn1-c1ccccc1)Nc1ccc(Oc2ccccc2)cc1`: the growth was 110%.
Consider `O=C(c1ccc(Br)cc1)C(Br)C(c1ccc(Cl)cc1)C(c1ccccc1)[N+](=O)[O-]` (stereo not drawn), for which the growth is 99.3%.
In the case of `COc1cc2ncnc(Nc3ccc(S(=O)(=O)Nc4cc(C)on4)cc3)c2cc1OCCCN1CCN(c2ccc(F)cc2)CC1`, the growth was 112%.
In the case of `C#CC#CC#CC#CC#CC#CC#CC#CCC1OC[C@H](COC(=O)O[C@@H](C(=O)O[C@H]2C[C@@]3(O)[C@@H](OC(=O)c4ccccc4)[C@@H]4[C@]5(OC(C)=O)CO[C@@H]5C[C@H](O)[C@@]4(C)C(=O)[C@H](OC(C)=O)C(=C2C)C3(C)C)[C@@H](NC(=O)c2ccccc2)c2ccccc2)O1` (stereo partly drawn), the growth is 8.1% (active).
The result for `O=C(Nc1ccc(N2CCNCC2)cn1)c1[nH]ncc1Nc1ncnc2sc3c(c12)CCC3` reads 74%; that for `O=C1Nc2ccccc2/C1=N/c1nc(-c2ccc(Cl)cc2)cs1`, 7.82% (active).

The values are drawn from PubChem BioAssay (NCI).
